According to the supplement of paper PMC11417369:
± gives the standard deviation of the averaged measurements. In all, about 25,000 sequences were measured (“ln(normalized median fluorescence intensity)”: median about 7.9, highest 2% from about 11 on). Many of the other results were omitted from the sample, so the highest values are more common in it than they were.

Test system: PfAP2-I AP2 domain 3 (GST-tagged)
Assay: gcPBM binding intensity (ln(normalized median fluorescence intensity)); higher = stronger DNA binding
In short: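 Using an Agilent 4 × 180k array, primer-extended double-stranded 36-bp intergenic genomic probes and negative controls were exposed for 1 h to GST-fused P. falciparum DNA-binding domains expressed in E. coli. Binding was carried out in 1× PBS with 1% milk, 0.2 mg/ml BSA, 0.5% salmon testes DNA and 0.03% Triton X-100, and protein was detected with Alexa488 anti-GST antibody and a 488 nm scan. Binding intensity is the highest Masliner-normalised natural-log median intensity across replicate spots of either probe orientation.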

Row | Sequence | gcPBM binding intensity (ln)
1 | ATATTATATTTCTTTTGTACATATTATATAATATAT [XGTACX_site7198] | 8.1 ± 0.56
2 | CCGATATAATGGAAAACACACAAAAGATATATATAT [CACACA_site2683] | 9.01 ± 0.15
3 | AATAATGAAACAGGAAAAAAATATTGTTAAAATGTA [XGTACX_negctrl_site400] | 7.95 ± 0.78
4 | AAGGGTTATAAAAATTGTACTTTTTTTATTTTTTTT [XGTACX_site1313] | 7.72 ± 0.56
5 | AATAATTTTTTAAACACACACACATATATATATATA [CACACA_site95] | 9.32 ± 0.28
6 | AAGAAGAGTTATTGTAGTACATTTTTAAATGTAATA [XGTACX_site7664] | 7.73 ± 0.34
7 | TTATATAATTTAATAGTGCAATTATATTAATTTTTC | 9.82 ± 0.42
8 | TTTTATTTTTTTAAATGTACACATATTAATGTAAGG [XGTACX_site319] | 7.92 ± 0.3
9 | GTGCTAAAAGTATATGCACACACATATATATGCACA [CACACA_site8472] | 10.9 ± 0.55
10 | TTATAATATTAATGTGCACACAATTAAAATATTATA [CACACA_site2046] | 10.6 ± 0.26
11 | AAATATAATATATGCACACATACATACATATATATA [CACACA_site104] | 9.41 ± 0.3
12 | TGTAGAAATGGGTGCACACACATATAAAATCTATAT [CACACA_site7224] | 10.4 ± 0.59
13 | TTTATTTATTAATACACACACACACCCCCACAAAAT [CACACA_site240] | 9.96 ± 0.2
14 | AAATATTACATTTGTTAAATAATATGTTATACATAA [XGTACX_negctrl_site484] | 7.32 ± 0.54
15 | ATGTTTGAGCCTAAGGTGCATATAAAAATATATGTG [GTGCAC_site9690] | 11 ± 0.66
16 | TATATATATATATATGCATGTACATATATTTGTTAT [TGCATGCA_site379] | 9.45 ± 0.14
17 | TTCGCCCTAAATAGAGTGCATTATATATATTAATAT | 11.4 ± 0.58
18 | TGAAAAAAAAAAAAAAAAAAAAGAAAAAAAAAAAAA [CACACA_negctrl_site709] | 7.82 ± 1.2
19 | TTTATTTTTAACAGTGCACACATAACTTAATTATAT [CACACA_site8681] | 10.69 ± 0.071
20 | AAAGAAATAAGGTGCACACATATACATATATATATA [CACACA_site429] | 10.3 ± 0.29
21 | AGTGCATAATATTTATGTACGTATCACATATATTTT [XGTACX_site5166] | 11.3 ± 0.83
22 | ATATATATATATATATGTACTTATAAGGTATATTTA [XGTACX_site3327] | 9.35 ± 0.52
23 | ATATAGAAAATGCATACACACTTTATAAATATATTT [CACACA_site6553] | 7.92 ± 0.53

Row | Sequence | gcPBM binding intensity (ln)
24 | TTTTCAATTAATAATACACACATGTATTTATTATTA [CACACA_site5774] | 7.83 ± 0.34
25 | AAATAAGAAAAAGCGCGTACACATAACATTTTTATA [XGTACX_site8807] | 7.82 ± 0.54
26 | TATTTGTATAAATAAAAATAATATATATCAAATAAC [CACACA_negctrl_site218] | 7.57 ± 0.55
27 | TTTATTTATCTTTACGCACACACTTGCATGTACAAA [CACACA_site1118] | 9.455 ± 0.021
28 | AAAAAGAATATAAGTAGTACAGTGCATATAATAATT [XGTACX_site617] | 10.3 ± 0.37
29 | TTTTTTTTTTTCGGGGGTACTAATATATTATTAATA [XGTACX_site7809] | 10.8 ± 0.47
30 | CATATAAAAAATATGGTGCAGTTTTTTTTTTTTTTT | 10.2 ± 0.23
31 | TTATGGTGCAACATTATGCACACCGTTAAATAACTA [CACACA_site3846] | 11.1 ± 0.52
32 | AAAAACTTATATGATACACACGATAAACAAAATAAA [CACACA_site1039] | 7.91 ± 0.42
33 | AATTAACCCTAATTTTGTACATATTCCTTTTCTCAT [XGTACX_site46] | 7.92 ± 1
34 | ATTATATATATTTATGCACACAAAATATATTATATA [CACACA_site9244] | 9.78 ± 0.3
35 | AAAAAAAAAAAAAAAGTGCACTGAAAATATATTGAA [GTGCAC_site9395] | 11 ± 0.2
36 | ATTTTTATTTTTTTTGTGCACATTTTCATTTTCTAT [GTGCAC_site9580] | 10.4 ± 0.47
37 | GTTAATCACCATGTGGTGCATATAAGGGCATATTAT [GTGCAC_site9748] | 11 ± 0.55
38 | TTTTTAAAATATTTAACACACAATTTTAATGCATAA [CACACA_site6036] | 8.8 ± 0.11
39 | TTTTGGCTTCTAATATTATACAAAATGGTAAGGAAA [TGCATGCA_negctrl_site169] | 7.94 ± 0.4
40 | ATATATTTGATAAGAGTGCACAAATACATACATACA [GTGCAC_site9704] | 10.94 ± 0.071
41 | TTTAAATTTTAATATGCACACAAAATGTTATATTAA [CACACA_site8015] | 9.06 ± 0.13
42 | AAAAAAAAAAAAAAAGTGCATATATAAATATTGTAT [GTGCAC_site9459] | 10.1 ± 0.18
43 | GCTAAAAGTATATGCACACACATATATATGCACATA [CACACA_site1635] | 10.3 ± 0.16
44 | ATAAAATAAAGGAAAAATATTAAGTTTTAAGAAAAT [CACACA_negctrl_site1066] | 7.6 ± 0.76
45 | TTTTTTAAAATATGGACACACATATATATATATGTA [CACACA_site2784] | 7.67 ± 0.3
46 | TAAATTTTAATATGCACACAAAATGTTATATTAAAA [CACACA_site4366] | 9.13 ± 0.35

Row | Sequence | gcPBM binding intensity (ln)
47 | TTAATATAACTTTTTGCACACTTAATTTTTTTTTTT [CACACA_site3364] | 9.32 ± 0.085
48 | AATTTTTTTTTTAGACGTACAAGAAAAAACAAAAAA [XGTACX_site4990] | 8.15 ± 0.55
49 | CATATAAGAATCTTCTGTACTTATAAGAAAAGACAT [XGTACX_site8135] | 7.89 ± 0.48
50 | TTTAAATATAATTGGAGTACTTATAATATATATATA [XGTACX_site7247] | 8.97 ± 0.12
51 | TATCAAAATAAATGCACACAAATTGCACATATCTAT [CACACA_site1097] | 10.3 ± 0.11
52 | GAAATATAATTTATTACACACATTTTAAAAAAATTC [CACACA_site1087] | 7.74 ± 0.18
53 | AAAAAAAAAAAAAGCACACATATAAATATGAATAAA [CACACA_site1393] | 8.39 ± 0.085
54 | TTTTTTAAAATATAAAATATGTACAAATATGTTGAA [GTGCAC_negctrl_site379] | 7.97 ± 0.3
55 | AATAAAATTTGCGATGCACACAGAATAGCTAATATG [CACACA_site8983] | 7.96 ± 0.57
56 | TAATTAAAATTAAGAAGTACATTTTACTTTTAATGC [XGTACX_site5120] | 7.61 ± 0.63
57 | GTCAAATTTTTGTGCACACATATATAGTTATTATTA [CACACA_site2241] | 11.2 ± 0.23
58 | AATAATAATAAAAATAAACACACATATATATGTATA [CACACA_site8928] | 7.57 ± 0.28
59 | GTGGTATAAATTTTATGTACTTAATAACTCATTAAT [XGTACX_site5555] | 7.79 ± 0.28
60 | TATATATATTAAAAAGTGCATTATTCATATTATATA [GTGCAC_site9400] | 11.1 ± 0.73
61 | TAATAATCAAGTTAACGTACAAAATCATCTATAGAA [XGTACX_site5921] | 8.03 ± 0.13
62 | TAAATTAAAAAAAAAAACAAAAAAAAAGCAACAAAA [CACACA_negctrl_site1318] | 7.67 ± 0.57
63 | TTTATTTTATTCACTATCATAAGCAAAACTTAAACA [GTGCAC_negctrl_site287] | 7.6 ± 0.4
64 | AAAAATAAAATATATACATGCATATACATATTATAT [TGCATGCA_site668] | 7.87 ± 0.45
65 | TGCATAATTAAAAATGGTACACTGTATTTATAATAT [XGTACX_site1575] | 7.95 ± 0.61
66 | ATTATAATGGTAAAGTGTACAAATTTTTATTACACC [XGTACX_site5274] | 8.49 ± 0.092
67 | TTTGTGTTTATAAATTGTACAAAGGTGCAAGAAGAA [XGTACX_site2159] | 11.1 ± 0.87
68 | TTATAATATGGATACACACACATATATAAATATATA [CACACA_site5314] | 7.68 ± 0.38
69 | TTATTATTATTACTAGTGCATTAATTATATATGTAA | 11.6 ± 0.49

Row | Sequence | gcPBM binding intensity (ln)
70 | AATTTGTAAAATAAGGTGCGTATAAAAAATTATATT [GTGCAC_site9676] | 9.71 ± 0.2
71 | TTTTTTTTCATTTTATGTACACATAATTTAATATAT [XGTACX_site5768] | 8.16 ± 0.45
72 | GATACATAGAAACACACACACATACATATATACATA [CACACA_site3438] | 8.01 ± 0.4
73 | AATTTTTTTTTTTTTTTTTTTTATATATGTGTGTGT [XGTACX_negctrl_site129] | 7.59 ± 0.28
74 | AAGAAATTTATTTATTGTACAATATATAATTTGTTT [XGTACX_site2478] | 7.59 ± 0.38
75 | CTACCTTTAATATATACACACACATAAAAAAAATAT [CACACA_site8548] | 8.05 ± 0.28
76 | ATTTAATTTTCATGATGTACTATAGTTTAATGCACA [XGTACX_site1624] | 11.6 ± 1.1
77 | ATCCTCTTTACAATATGTACATAAATATATATTTAT [XGTACX_site8001] | 8.47 ± 0.43
78 | ACTTATTTCGATATGTGTACTTAATATATATATTTA [XGTACX_site6616] | 7.89 ± 0.39
79 | TATATATATATATTCACACATAAATATATGCACCCA [CACACA_site4263] | 11.1 ± 0.68
80 | TATCCCTTAGAATACACACCCATATGAGGGTGAACT [CACACA_site5610] | 7.76 ± 0.26
81 | AATTTAATATAATGCACACATAAAAAAAAAAAATTC [CACACA_site1504] | 11 ± 0.61
82 | TGTTATTAAAATATAGTGCATAATTAACCATTATAA [GTGCAC_site9594] | 10.8 ± 0.65
83 | AATTTAATATAATGCACACATAAAAAAAAAAAAAAA [CACACA_site123] | 11.2 ± 0.78
84 | AAGACTCTTTGTCCTTGTACATATATTTTTATGTTT [XGTACX_site3711] | 7.76 ± 0.59
85 | TATATATGCATATACATACACACATAACACATACGT [CACACA_site3833] | 8.24 ± 0.39
86 | GTATATATCTAAAAATATATATATATATATATATAT [CACACA_negctrl_site788] | 9.37 ± 0.72
87 | CATTAATTTAATAAATGTACATAAAATATATATTAT [XGTACX_site8085] | 7.89 ± 0.36
88 | ATATTATGTGATTGTGCACACTGGAGATTTTTTTTA [CACACA_site1453] | 10.9 ± 0.17
89 | ACATTTTTTTTTTTTTTTCTTTTTCTTTTTCTTTTT [CACACA_negctrl_site1295] | 7.72 ± 0.52
